# Screens: PubChem BioAssay, several laboratories
# Sampled rows, rich in hits. Any-hit rate of the full collection: about 4.5%.
# SKKanGAS inh – S. pyogenes SKKanGAS growth inhibitors in kanamycin, primary screen, streptokinase expression inhibitor project, SKKanGAS strain, BacTiter-Glo luminescence | 6 h | inhibition, % at 7.5 µM | hit rate 1.3% among 300,000 | AID 1662, 2009;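 active = mean replicate score, as percent of positive control median, at least 50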;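 also: strain carries kanamycin resistance gene driven by streptokinase promoter and grows in 40 µg/ml kanamycin; loss of luminescence reflects streptokinase promoter inhibition or plain growth inhibition; 0% = median of DMSO wells and 100% = positive control at its reference dose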
# tim23-1 inh – growth inhibitors of tim23-1 mutant yeast, primary screen, luminescence, uHTS. S. cerevisiae tim23-1 growth, BacTiter-Glo luminescence, 24 h. inhibition, % at 20 µM. hit rate 1.3% among 330,000. AID 463212, 2010;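 active = growth inhibition of the mutant yeast at or above 50%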;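 also: temperature-sensitive mutant grown at 25 °C; plate controls were DMSO-treated mutant yeast for no effect and medium wells lacking yeast for full effect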
# TIM10 inh – growth inhibitors of isogenic TIM10 control yeast, primary screen, counter-screen for tim10-1 yeast inhibitor project, luminescence, uHTS. S. cerevisiae TIM10 strain growth, BacTiter-Glo luminescence, 24 h. inhibition, % at 10 µM. hit rate 1.4% among 330,000;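 active = inhibition of 40% or more at the single tested concentration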;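 also: wild-type TIM10 isogenic control strain grown at permissive 25 °C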
# PfHsp90 yeast 2 – growth inhibition of PfHsp90-expressing yeast, primary screen, antimalarial PfHsp90 inhibitor project, S. cerevisiae, BacTiter-Glo luminescence, single point, set 2; hit rate 0.32% among 310,000; inhibition, % at 9.4 µM; BacTiter-Glo ATP, 48 h; yeast lacking PDR1 and PDR3 efflux regulators; AID 504621, 2011;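 active = every replicate shows inhibition above about 80%, whatever the replicate mean, limit read from the data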;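 also: 0% = DMSO neutral controls and 100% = 20 µM radicicol positive controls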
# NALP3 yeast inh – NALP3 inflammasome inhibitors in reconstituted yeast, primary screen, luminescence, uHTS | Yeast reconstituted NLRP3/ASC/caspase-1, beta-gal luminescence, 24 h | inhibition, % at 10 µM | hit rate 0.39% among 330,000;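 active = inhibition of 50% or more; inactive = inhibition below 50%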;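 also: plate controls were induced DMSO wells for no effect and uninduced yeast grown without galactose for full effect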
# tim10-1 inh – growth inhibitors of tim10-1 mutant yeast, primary screen, luminescence, uHTS | S. cerevisiae tim10-1 ts strain growth, BacTiter-Glo, 24 h | inhibition, % at 20 µM | hit rate 2.2% among 330,000 | AID 463190, 2010;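 active = inhibition of at least 40%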;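 also: mutant grown at 25 °C; 0% = DMSO wells with yeast and 100% = wells holding no yeast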
# tim10 confirm – growth inhibitors of wild-type TIM10 yeast, confirmation, counter-screen for tim10-1 synthetic lethality project, single concentration, luminescence, S. cerevisiae; shares compounds with TIM10 inh; S. cerevisiae tim10 strain growth, BacTiter-Glo luminescence, 24 h; inhibition, % at 10 µM; hit rate 63% among 4,600;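 active = inhibition of yeast growth at or above a set limit in either of two replicates at 10 µM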;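 also: this counterscreen used the strain with wild-type TIM10; 0% = yeast with DMSO and 100% = medium wells lacking yeast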
# * = called active by the depositor; nt = no result given.
SMILES,SKKanGAS inh,tim23-1 inh,TIM10 inh,PfHsp90 yeast 2,NALP3 yeast inh,tim10-1 inh,tim10 confirm
CCOc1ccccc1C=NNC(=O)C(=O)NN=Cc1ccccc1OCC,nt,nt,nt,-1.1,nt,nt,nt
Nc1ccc(C(=O)OCc2nc3c(ccc4ccccc43)[nH]2)cc1,-6.2,34.5,47.6*,-15.3,15.9,29.5,-3.1
CC(C)(C)NC(=O)CN(c1cccc([N+](=O)[O-])c1)S(=O)(=O)c1ccccc1,1.9,7.7,-7.3,-25.3,10.5,9.5,nt
O=C(Nc1ccc(S(=O)(=O)N2CCCC2)cc1)c1cc(F)c(F)cc1Cl,-1.5,36.5,40.6*,-11.9,7.5,37.6,32.8*
CSCCC(NC(=O)c1ccccc1Cl)C(=O)N1CCCC(C)C1 (configuration not stated),nt,nt,nt,15.5,nt,nt,nt
Cc1cc(NC(=O)CCCS(=O)(=O)c2nc(-c3cccs3)cc(C(F)(F)F)n2)no1,-8.3,4.2,48.6*,21.2,8.7,39.4,37.3*
C=C1C(C(=O)Nc2ccc(OC)cc2)C1C(=O)Nc1ccc(OC)cc1 (configuration not stated),-4.3,-15.1,-21.4,0.4,-5.5,-1.1,nt
O=C(NC(=S)N1CCc2ccccc21)c1ccccc1Br,-3.5,33.8,40.6*,-37.1,43.6,23.8,31.4*
N#CC1=C(N)Oc2n[nH]c(-c3cccs3)c2C1c1cccs1 (configuration not stated),-4.1,0.2,45.8*,-8.6,10.6,33.8,23.5
COCCCNC(=S)N/N=C/c1ccc2ccccc2c1,-3.3,35.0,41.0*,-11.7,-13.5,16.3,37.3*
O=C(N=Nc1c(O)[nH]c2ccc(Br)cc12)c1cc(-c2cccc3ccccc23)n[nH]1,32.2,21.4,17.9,9.8,-1.8,26.6,nt
Cc1ccc(S(=O)(=O)NC2CC3CCC2C3)cc1 (configuration not stated),-6.9,2.8,-122.8,nt,35.5,-60.2,nt
CN(C)CCCN(C(=O)c1ccc(S(=O)(=O)N(C)Cc2ccccc2)cc1)c1nc2cc3c(cc2s1)OCO3,5.2,18.4,19.2,-29.8,21.0,37.0,nt
COc1cccc2[nH]c(=O)c(-c3ccccc3)cc12,-1.7,24.4,-0.4,-30.6,22.6,20.9,nt
CNc1ccc(/C=C/C(=O)c2cccc3ccccc23)cc1[N+](=O)[O-],42.3,39.1,44.6*,-16.1,29.2,39.4,-8.6
CCN1C(=O)CC2CCCC1C2 (configuration not stated),nt,nt,nt,-21.6,nt,nt,nt
COc1ccc(N2CCN(c3cc(C)c4ccc(C)cc4n3)CC2)cc1,-8.7,11.1,5.2,1.6,15.7,20.6,nt
CCS(=O)(=O)c1nc(S(=O)(=O)c2ccc(C)cc2)c(NCCN2CCOCC2)s1,54.1*,-15.1,97.2*,-15.7,8.0,-1.8,10.4
COC(=O)c1ccc2c(C)c(C(C)(C)O)[nH]c2c1,-7.0,6.2,-5.2,-15.3,19.4,0.0,nt
Cc1ccc(N2C(=O)c3cccc(Oc4ccc(Cl)cc4)c3C2=O)c(C)c1,-9.9,29.0,41.7*,-10.4,-9.4,22.9,23.6
O=C(NC(=S)NCCC1=CCCCC1)c1ccco1,-11.0,40.7,16.7,-39.2,-29.5,37.2,nt
COC(=O)[C@@]12CCCN1[C@H](c1ccc(-c3ccc(Cl)c(Cl)c3)c(OC)c1)[C@H]1C(=O)N(C)C(=O)[C@H]12,nt,36.2,0.1,4.2,13.9,32.9,nt
CCC(C)NC(=O)COc1ccc(OCc2ccccc2)cc1 (configuration not stated),-12.5,13.4,41.6*,-46.3,-38.8,25.8,33.5*
CCN(C(=O)c1cccc(S(=O)(=O)N2CCc3ccccc32)c1)C1CCS(=O)(=O)C1 (configuration not stated),nt,2.9,13.5,-15.8,-0.7,10.5,nt
